High-throughput results deposited in PubChem by several laboratories.
CRFBP-R2 agonist = agonists of CRF-BP/CRF-R2 complex, primary screen, cell-based, HEK293, calcium dye fluorescence, uHTS. calcium dye fluorescence (FLIPR); percent of saturating CRF peptide response. activation, % at 13.2 µM. 0.46% of 350,000 active. AID 588473, 2011. CRF-binding protein / CRF receptor 2 complex (human);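 active = activation of at least 50%, plus an integration ratio under a set limit after plate pattern correction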
Cardiac RTF inh = cardiac RTF calcium sensitivity inhibitors, primary screen, biochemical, IANBD-TnC fluorescence, EC70 calcium. IANBD-labeled cardiac RTF, Ca2+ fluorescence. inhibition, % at 7.15 µM. 0.12% of 340,000 active. AID 493244, 2011;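 active = inhibition above the mean inhibition of all tested compounds plus 3 SD, cut at about 17% in these data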;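 note: assay run at fixed EC70 calcium of 1.6 mM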
ANO1 block = TMEM16A chloride channel inhibitors, primary screen, cell-based, HTS | Anoctamin-1 (Mus musculus), Q8BHY3 | HEK293 TMEM16A/YFP iodide influx fluorescence, ionomycin | normalized B-score (activity score, 25-100; higher = stronger inhibition) at 10 µM | 1.2% of 310,000 active;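 active = ratio plate-corrected score three or more library SD toward inhibition, starting fluorescence score within five deviations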;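 note: score derived from kinetic fluorescence span divided by baseline fluorescence per well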
RTF Ca sens act = cardiac RTF calcium sensitivity activators, primary screen, biochemical, IANBD-TnC fluorescence, EC20 calcium; Troponin I, cardiac muscle (Homo sapiens) + Troponin T, cardiac muscle (Homo sapiens) + …; IANBD-labeled TnC RTF fluorescence at EC20 calcium; 0% EC20 calcium, 100% full calcium; activation, % at 7.2 µM; 0.24% of 340,000 active;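 active = activation above the mean over all tested compounds plus 3 SD, cut at about 30% in these data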;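 note: rise in fluorescence read as greater calcium sensitivity of cardiac thin filaments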
ANO1 activ = TMEM16A chloride channel activators or potentiators, primary screen, cell-based, HTS. Anoctamin-1 (Mus musculus), Q8BHY3. HEK293 TMEM16A/YFP-H148Q/I152L, iodide quench fluorescence; hits give low values. B-score at 10 µM. 0.3% of 340,000 active. AID 623877, 2012;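 active = fluorescence-ratio B-score plate-corrected deviation score at least 3 library SD below zero, with starting fluorescence score within 5 deviations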;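 note: channel opened by trigger with iodide after compound preincubation; score built on the fluorescence ratio of max minus min over baseline; more negative score means more quench and so TMEM16A activation or potentiation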
CRFBP-R2 block = antagonists of CRF-BP/CRF-R2 complex, primary screen, cell-based, HEK293, calcium dye fluorescence, uHTS; inhibition, % at 11.8 µM; 0.59% of 350,000 active; CRF-induced calcium fluorescence;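 active = inhibition of the ligand-induced calcium signal above about 50% at the single tested concentration, limit read from the data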
Hits are given with their value; n = inactive; x = not tested or not shown. This is a sample that favours compounds with a hit; in the whole collection about 2.4% have one here.

SMILES	CRFBP-R2 agonist	Cardiac RTF inh	ANO1 block	RTF Ca sens act	ANO1 activ	CRFBP-R2 block
CCOC(=O)c1ccc(NC(=O)c2cccc(S(=O)(=O)N3CCOCC3)c2)cc1	n	n	100	n	n	n
COc1cccc(Nc2ncnc3ccccc23)c1	n	n	n	n	n	n
O=[N+]([O-])c1cccnc1N1CCOCC1	n	n	n	n	n	n
O=C(CN1C(=O)NC2(CCCC2)C1=O)N1CCN(c2ccccc2O)CC1	n	n	n	n	n	n
O=C(Nc1cccc2ccccc12)N1CC=CCC1	n	n	n	n	n	88
CN(C)S(=O)(=O)n1cnc(C(CCO)c2ncn(S(=O)(=O)N(C)C)c2CCCO)c1 (stereo not drawn)	n	n	x	n	n	n
O=C1CCSc2c1ccc1ccccc21	n	n	x	n	n	61
COc1cccc(/C=N/Nc2snc(SC)c2C#N)c1O	69.3	n	100	n	n	n
COc1cccc(/C=N/NC(=O)c2csc(-n3nc(C)cc3C(F)(F)F)n2)c1	n	n	n	n	n	n
CCc1ccc(C(=O)CSc2nc3ccccc3c(=O)[nH]2)cc1	n	n	n	n	n	n
CC(C(=O)NCCN1CCOCC1)(c1ccccc1)c1ccccc1	n	n	n	n	n	81.1
O=C(O)c1ccc(/C=C2\SC(=S)N(NC(=O)c3ccccc3[N+](=O)[O-])C2=O)cc1	n	n	n	n	n	n
CC(C)CC(=O)Nc1nc(=S)ss1	n	n	100	n	n	n
CC(=O)Oc1ccc(N2C(=O)c3cccc4c([N+](=O)[O-])ccc(c34)C2=O)cc1	n	n	n	n	n	75
O=C(NC(=S)NNC(=O)c1ccccc1O)c1ccc([N+](=O)[O-])cc1	50	n	n	n	n	n
COc1ccc(N2CC(C(=O)Nc3ccc(S(=O)(=O)N4CCCC4)cc3)CC2=O)cc1 (stereo not drawn)	n	n	n	n	n	n
N#C/C(=C(/O)CSc1ccccn1)c1nc2ccccc2s1	n	n	n	n	n	n
COc1cccc(CNC(=O)CSCc2cnn(-c3ccccc3)c2-n2cccc2)c1OC	n	n	100	n	n	n
C/C(=N\Nc1ncc(Cl)cc1Cl)c1ccccn1	n	n	x	n	-7.8	n
CCOC(=O)c1cc([N+](=O)[O-])sc1NC(=O)c1ccc(S(=O)(=O)N2CC3(C)CC2CC(C)(C)C3)cc1 (stereo not drawn)	152	n	n	n	-26	n
Cc1csc(=O)n1CC(=O)OCC(=O)Nc1ccc(F)c(F)c1	n	n	n	n	n	n
CCOC(=O)c1cnn(-c2ccc(NS(=O)(=O)c3ccc(Cl)cc3)cc2)c1C(F)(F)F	n	n	100	n	n	n
NC(=O)c1ccc(NS(=O)(=O)c2ccc(Br)s2)cc1	n	n	x	n	-21	n
CC(C)CCN1C(Nc2ccccc2)=NC[C@@H]1CC(C)C	n	n	n	n	n	n
Cc1cc[n+](-c2[nH]c(=O)sc2/C=N/N=C(\[O-])c2ccccc2)cc1C	n	n	x	55	-5.6	n
SMILES	CRFBP-R2 agonist	Cardiac RTF inh	ANO1 block	RTF Ca sens act	ANO1 activ	CRFBP-R2 block
CCN1CCCC1Cn1cnc2c([nH]c3cccc(Cl)c32)c1=O (stereo not drawn)	n	n	n	n	-10	n
COC1=C(Br)C(=O)c2ncccc2C1=O	n	n	x	n	n	58
CCOc1ccccc1Nc1ccnc2cc(Cl)ccc12	n	n	n	n	n	59.4
C/C(=N\Nc1ccc(Cl)c(C(=O)O)c1)c1ccccn1	n	n	n	n	n	n
COc1ccc(/C=C2\Oc3cc(OC(=O)N4CCOCC4)ccc3C2=O)c(OC)c1	n	n	n	37	n	n
CC(=O)Nc1ccc(OC(F)(F)C(F)F)c(NC(C)=O)c1	n	n	n	n	n	n
